# Assay results published in the supplement of paper PMC8728848.
# The entries come from a sample that favours the strongest signals as a whole.
# Key:
# Test in all cases: glycan array binding signal (z-score within array); higher = stronger binding
# Conditions in all cases: glycan notation: IUPAC condensed, linker removed
# [1] = molecular target: Gal3S(b1-4)[Fuc(a1-3)]GlcNAc6S
# How it was run: (§1)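 Glycan array data were curated from 3228 arrays in the Consortium for Functional Glycomics database and kept only where the protein sequence was available. Glycan names were converted to IUPAC-condensed notation, and columns mapping to the same glycan were averaged. The binding signal is a within-array Z-score, averaged across arrays of the same protein sequence at different concentrations or buffers and across linkers. Negative Z-scores can be read as non-binding.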
# Gal3S6S(b1-4)GlcNAc6S = molecular target: Gal3S6S(b1-4)GlcNAc6S
# How it was run: as §1
# Gal6S(b1-3)GlcNAc6S = molecular target: Gal6S(b1-3)GlcNAc6S
# How it was run: as §1
# GalNAc(b1-3)Gal = molecular target: GalNAc(b1-3)Gal
# How it was run: as §1
# GalNAc(b1-4)GlcNAc = molecular target: GalNAc(b1-4)GlcNAc
# How it was run: as §1
# Glc(a1-6)Glc(a1-6)Glc = molecular target: Glc(a1-6)Glc(a1-6)Glc
# How it was run: as §1
# [2] = molecular target: GlcNAc(b1-2)[GlcNAc(b1-4)]Man(a1-3)[GlcNAc(b1-4)][GlcNAc(b1-2)[GlcNAc(b1-6)]Man(a1-6)]Man(b1-4)GlcNAc(b1-4)[Fuc(a1-6)]GlcNAc
# How it was run: as §1
# [3] = molecular target: GlcNAc(b1-2)[GlcNAc(b1-6)]Man(a1-6)[GlcNAc(b1-2)Man(a1-3)]Man(b1-4)GlcNAc(b1-4)[Fuc(a1-6)]GlcNAc
# How it was run: as §1
# GlcNAc(b1-3)Fuc = molecular target: GlcNAc(b1-3)Fuc
# How it was run: as §1
# [4] = molecular target: GlcNAc(b1-3)Gal(b1-4)GlcNAc(b1-3)Gal(b1-4)GlcNAc(b1-2)[GlcNAc(b1-3)Gal(b1-4)GlcNAc(b1-3)Gal(b1-4)GlcNAc(b1-6)]Man(a1-6)[GlcNAc(b1-3)Gal(b1-4)GlcNAc(b1-3)Gal(b1-4)GlcNAc(b1-2)Man(a1-3)]Man(b1-4)GlcNAc(b1-4)[Fuc(a1-6)]GlcNAc
# How it was run: as §1
# [5] = molecular target: GlcNAc(b1-3)Gal(b1-4)GlcNAc(b1-3)Gal(b1-4)GlcNAc(b1-3)Gal(b1-4)GlcNAc(b1-3)Gal(b1-4)GlcNAc(b1-2)Man(a1-3)[GlcNAc(b1-3)Gal(b1-4)GlcNAc(b1-3)Gal(b1-4)GlcNAc(b1-3)Gal(b1-4)GlcNAc(b1-3)Gal(b1-4)GlcNAc(b1-2)Man(a1-6)]Man(b1-4)GlcNAc(b1-4)GlcNAc
# How it was run: as §1
# [6] = molecular target: Man(a1-2)Man(a1-6)[Man(a1-3)]Man(a1-6)[Man(a1-2)Man(a1-2)Man(a1-3)]Man
# How it was run: as §1
# [7] = molecular target: Man(a1-3)[Man(a1-6)]Man(a1-6)[Man(a1-3)]Man(b1-4)GlcNAc(b1-4)GlcNAc
# How it was run: as §1
# Man(a1-6)Man = molecular target: Man(a1-6)Man
# How it was run: as §1
# [8] = molecular target: Neu5Ac(a2-3)Gal(b1-3)GlcNAc(b1-6)GalNAc
# How it was run: as §1
# [9] = molecular target: Neu5Ac(a2-3)Gal(b1-3)[Fuc(a1-4)]GlcNAc
# How it was run: as §1
# [10] = molecular target: Neu5Ac(a2-3)GalNAc(b1-4)GlcNAc
# How it was run: as §1
# [11] = molecular target: Neu5Ac(a2-3)[GalNAc(b1-4)]Gal(b1-4)GlcNAc(b1-3)GalNAc
# How it was run: as §1
# [12] = molecular target: Neu5Ac(a2-6)Gal(b1-4)GlcNAc(b1-2)Man
# How it was run: as §1
# [13] = molecular target: Neu5Ac(a2-6)Gal(b1-4)GlcNAc(b1-2)Man(a1-3)Man(b1-4)GlcNAc(b1-4)GlcNAc
# How it was run: as §1
# [14] = molecular target: Neu5Ac(a2-6)Gal(b1-4)GlcNAc(b1-2)Man(a1-6)[GlcNAc(b1-2)Man(a1-3)]Man(b1-4)GlcNAc(b1-4)GlcNAc
# How it was run: as §1
# [15] = molecular target: Neu5Ac(a2-6)Gal(b1-4)GlcNAc(b1-2)Man(a1-6)[Man(a1-3)]Man(b1-4)GlcNAc(b1-4)GlcNAc
# How it was run: as §1
# [16] = molecular target: Neu5Ac(a2-6)Gal(b1-4)GlcNAc(b1-3)GalNAc
# How it was run: as §1
# [17] = molecular target: Neu5Ac(a2-6)GlcNAc(b1-4)GlcNAc(b1-4)GlcNAc
# How it was run: as §1
binder,measurement,setting,value
FimA-N3 (Actinomyces oris) (protein) MHHHHHHSSGVDLGTENLYFQSNAGLQGAQFQLYKAKNAYANTCSNEKEGAPIAINGQTTLTTDAQGAIDIKGLFISDSIDGADRDNQVNAMERCYVLVETKAPAGYVLPAGNGAATPVKVKAGEETTDN,glycan array binding signal (z-score),[1],4.34
same,glycan array binding signal (z-score),Gal3S6S(b1-4)GlcNAc6S,-0.339
same,glycan array binding signal (z-score),Gal6S(b1-3)GlcNAc6S,-0.446
same,glycan array binding signal (z-score),GalNAc(b1-3)Gal,2.63
same,glycan array binding signal (z-score),GalNAc(b1-4)GlcNAc,-0.022
same,glycan array binding signal (z-score),Glc(a1-6)Glc(a1-6)Glc,-0.527
same,glycan array binding signal (z-score),[2],-0.394
same,glycan array binding signal (z-score),[3],-0.252
same,glycan array binding signal (z-score),GlcNAc(b1-3)Fuc,3.03
same,glycan array binding signal (z-score),[4],0.202
same,glycan array binding signal (z-score),[5],-0.047
same,glycan array binding signal (z-score),[6],-0.315
same,glycan array binding signal (z-score),[7],-0.253
same,glycan array binding signal (z-score),Man(a1-6)Man,3.05
same,glycan array binding signal (z-score),[8],0.038
same,glycan array binding signal (z-score),[9],15.7
same,glycan array binding signal (z-score),[10],-0.492
same,glycan array binding signal (z-score),[11],-0.212
same,glycan array binding signal (z-score),[12],-0.531
same,glycan array binding signal (z-score),[13],-0.045
same,glycan array binding signal (z-score),[14],0.223
same,glycan array binding signal (z-score),[15],0.03
same,glycan array binding signal (z-score),[16],-0.16
same,glycan array binding signal (z-score),[17],2.65
